According to PubChem BioAssay AID624168 (Sanford-Burnham Center for Chemical Genomics, 2012):
About 800 (0.22%) of roughly 360,000 compounds were called active.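 How the source made its calls: active means activation of at least 8% versus controls, or a plate z-score of at least 8; inactive means the rest.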 Only a selection was taken, and actives are over-represented in it overall.

experiment: activators of alpha-DG glycosylation, primary screen, uHTS, Pro5-aDG cells, AlphaScreen (AID 624168); details: alpha-DG glycosylation AlphaScreen (IIH6), at 10 µM, hits give high values, 0% Pro5, 100% B10-LARGE cell signal;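 further: Pro5 are CHO cells carrying HIG-tagged alpha-DG that lacks glycosylation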

activation, active:
c1ccc2cc3c(NCCN4CCOCC4)ccnc3cc2c1 9%
COc1ccc(NC(=O)CSc2nnc(-c3ccccc3F)n2C2CC2)cc1S(N)(=O)=O 6.3%
O=C(c1cccnc1)N(c1cc2sc(=O)oc2c2ccccc12)S(=O)(=O)c1ccccc1 8.9%
CC(C)(C)c1cc(C(=O)N/N=C/c2ccc([N+](=O)[O-])s2)n[nH]1 2.7%
CN1CCN(S(=O)(=O)c2cccc(C(=O)Nc3sccc3C#N)c2)CC1 8.2%
NC1=CC(=O)C(=O)c2cccnc21 4.9%
O=C(c1ccc(N2CCCC2=O)cc1)N1CCN(c2ccc(C(F)(F)F)cc2[N+](=O)[O-])CC1 7%
COc1cccc(C(=O)Nc2nnc(S(=O)(=O)N3CCCCC3)s2)c1 10.9%

activation, inactive:
O=C(CCSCCc1ccccn1)Nc1nccs1 -0.1%
O=S(=O)(N1CCCCC1)N1CCNCC1 0%
CC1(C)CC(=O)C=C(NC2CC(C)(C)NC(C)(C)C2)C1 -0.2%
C[N+]1(CC(O)COc2ccccc2)CCN(C(=O)c2ccc([N+](=O)[O-])cc2)CC1 (configuration not stated) -0.2%
CC1=C(C(=O)NC2CC(C)(C)Cc3c2cnn3-c2ccc(C)cc2)OCCO1 (configuration not stated) 0.4%
Cc1cc(C)c(NC(=S)N2CCCC2C(=O)O)c(C)c1 (configuration not stated) 0.5%
Cc1ccc(NS(=O)(=O)c2ccc(F)cc2)nc1 -0.2%
O=[N+]([O-])c1ccc(C=Nc2ccc(Cl)cc2Cl)s1 -0.4%
COc1cccc(C(=O)Nc2nnc(S(=O)(=O)N3CCOCC3)s2)c1 -0.1%
CCN(CC)C(=O)C1=C(C)N(Cc2ccc(OC)cc2)C(=O)C(CC(=O)NCc2ccco2)C1 (configuration not stated) -0.1%
CN(C)C(=S)Nc1ccc(Br)cc1Cl 0.1%
CC(=O)N/C(=C/c1ccc(OC(F)F)cc1)C(=O)O -0.4%
COc1ccccc1C(=O)C(O)c1ccccc1OC (configuration not stated) 0.1%
O=C(Nc1nnc(-c2ccccc2)o1)c1cccc(S(=O)(=O)N2CCOCC2)c1 0.3%
COc1ccc(C)cc1NC(=O)CN(C)S(=O)(=O)c1ccc2c(c1)n(C)c(=O)c(=O)n2C -0.2%
O=C(CN(c1cc(C(F)(F)F)ccc1Cl)S(=O)(=O)c1ccccc1)NCc1cccnc1 0.2%
Fc1ccc(OCc2nn3c(Cn4nnc5ccccc54)nnc3s2)cc1 0.5%
CC(C#N)OC(=O)c1cccnc1SCC(=O)Nc1ccc2c(c1)OCO2 (configuration not stated) 0.5%
CCOc1cc(CNCCN(C)C)c(Cl)cc1OCC(=O)NCCc1ccccc1 0.7%
CCOCCCNC(=O)C1(O)c2cc(Br)ccc2NC(=O)N1c1ccc(C)c(C)c1 (configuration not stated) -0.2%
CC(NC(=O)c1cccc(S(=O)(=O)N2CCc3ccccc3C2)c1)c1ccco1 (configuration not stated) 0.1%
Cc1ccc(-c2ccc(CN3C(C(C)C)C(=O)N(Cc4cn(CCC5OCCCO5)nn4)CCS3(=O)=O)cc2)cc1 (configuration not stated) 0.4%
Cc1ccsc1/C=N/NC(=O)Cc1cc(=O)[nH][nH]1 -0.1%
CCOC(=O)N1CCN(S(=O)(=O)c2ccc(C(=O)Nc3ccc(F)cc3F)cc2)CC1 -0.1%
CNC(=O)COc1ccc(S(=O)(=O)Nc2ccccc2)cc1 0.1%
COCCCNC(=S)N(CCN(C)C)Cc1cc2cc3c(cc2[nH]c1=O)OCCO3 -0.2%
Cc1[nH][nH]c(=O)c1C(c1ccc(-c2ccc(Cl)cc2)o1)c1c(C)[nH][nH]c1=O 0%
COc1ccc(CC(NC(C)=O)C(=O)NC2CCN(C(=O)c3ccc(OC)c(OC)c3)CC2)cc1OC (configuration not stated) -0.3%
CCOC(=O)c1ccc(NC(=O)CCn2c(=O)oc3ccccc32)cc1 0%
O=C1CC(c2cccc(Br)c2)C2=C(CCCC2=O)N1 (configuration not stated) 0%
CCNC(=O)NC(=O)C(C)OC(=O)c1cc(S(=O)(=O)N2CCCCCC2)ccc1OC (configuration not stated) 0%
Cc1ccccc1OCc1nnc(SCC(=O)N2c3ccccc3Sc3ccc(Cl)cc32)o1 0.3%
O=S1(=O)CC(NCc2ccccc2)C(Nc2ccc(Cl)cc2)C1 (configuration not stated) 0%
CC(C)[C@@H](C(=O)O)N(Cc1cccc(CN([C@H](C(=O)O)C(C)C)S(C)(=O)=O)c1)S(C)(=O)=O -0.1%
CCOc1ccc(NC(=O)c2ccc(NC(=O)C3CCCO3)cc2)cc1 (configuration not stated) 0.1%
Nc1cccnc1Sc1ccccc1 0%
O=C(CNCc1ccc(F)cc1)Nc1ccccc1-c1ccccc1 0.6%
Fc1cccc(Cl)c1COc1ccc(-c2nnco2)cc1 -0.1%
N#Cc1cnn2cc(CCN3CCOCC3)c(-c3ccc(F)cc3)nc12 -0.1%
OCC1OC(n2cnc3c(N4CCCC4)ncnc32)C(O)C1O (configuration not stated) -0.1%
COc1ccccc1N1CC(C(=O)Nc2nnc(SCC(=O)NCC3CCCO3)s2)CC1=O (configuration not stated) -0.1%
CCN(CC)CCNCc1ccc(OCc2ccc(Cl)nc2)c(OC)c1 0.3%
O=C(CN1CCN(Cc2ccccc2)CC1)Nc1ccc(F)c(F)c1 -0.1%
Cc1c(C(=O)N2CCCC2)c(S(=O)(=O)NCC(C)c2ccccc2)c(C)n1C (configuration not stated) -0.1%
O=C(C1CCCN(S(=O)(=O)c2ccc([N+](=O)[O-])cc2)C1)N1CCCCC1 (configuration not stated) 0.9%
O=C(N1CCCCC1)N1CCN(C(=O)N2CCCCC2)CC1 -0.2%
O=C(Nc1cccc(Br)c1)C1CC(=O)N(C2CCCC2)C1 (configuration not stated) 0%
CCOCCCNCc1ccc(OCc2ccc(F)cc2)c(OC)c1 0.1%
CCN(CC(=O)NCc1ccc(Cl)cc1)C(=O)CSc1ccccc1 0%
